Several values for one entry are separate records, joined by “and”; a condition that tells them apart may be missing. Equal values may be shown once. Out of some 16,000 compounds screened, about 5,700 (36%) were called active. Roughly 24% stayed inconclusive and do not appear here. The list shows a part of the results. Unmarked numbers belong to inactive results. The call rests on the fitted dose curve; in most records, active means well fitted curve in the direction sought with a large enough effect; inconclusive means small, poorly fitted or top-dose-only effect, or effect the other way; inactive means no such curve, though single readings can be large or run the other way.

What is called AC50 is the concentration at which the activity in the assay is half-maximal.
On the % scale 0 is the no-effect control and ±100 the full control effect.

For this assay, the target named is Cytochrome P450 1A2 (Homo sapiens) (UniProt P05177). The assay is described as follows: Cytochrome panel assay with activity outcomes. As to conditions: recombinant CYP, pro-luciferin dealkylation, luminescence, p450-cyp1a2; series mostly up to 57.1 µM; activity, negative = inhibition: at the top concentration.
Chain of Cytochrome P450 1A2 (Homo sapiens) (P05177 whole entry, looked up): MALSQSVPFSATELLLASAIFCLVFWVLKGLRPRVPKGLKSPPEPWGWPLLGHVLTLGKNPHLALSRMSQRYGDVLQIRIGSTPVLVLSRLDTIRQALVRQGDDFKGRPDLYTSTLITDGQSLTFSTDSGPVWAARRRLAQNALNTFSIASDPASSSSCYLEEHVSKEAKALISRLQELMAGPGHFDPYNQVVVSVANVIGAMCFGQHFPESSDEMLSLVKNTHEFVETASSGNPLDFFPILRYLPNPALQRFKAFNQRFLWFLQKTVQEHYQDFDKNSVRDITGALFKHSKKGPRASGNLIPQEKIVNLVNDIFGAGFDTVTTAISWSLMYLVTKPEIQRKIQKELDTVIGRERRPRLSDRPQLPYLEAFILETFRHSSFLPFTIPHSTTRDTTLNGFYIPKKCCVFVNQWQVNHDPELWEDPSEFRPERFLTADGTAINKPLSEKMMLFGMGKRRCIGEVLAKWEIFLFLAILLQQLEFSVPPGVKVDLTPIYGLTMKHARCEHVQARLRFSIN
Regarding `O=C(Nc1cccc(F)c1)N1CC[C@@]2(CCCN(C(=O)c3cc(C(F)(F)F)cc(C(F)(F)F)c3)C2)C1`, the “activity, negative = inhibition” value was -14.9%.
Still for that read-out and setting: the same measure for `CCC[C@@H]1C[C@@]1(CCC)C(NC(=O)c1ccccc1)c1cccc(Cl)c1` (some centres not stated): -9.7%; for `Cc1cccc(NC2(C(F)(F)F)N=C(c3ccccc3)NC2=O)n1` (configuration not stated): -7.41%.
On to `O=C1C=C[C@@H](O)[C@H]2[C@@H]3C(=O)N(c4cccc(Oc5ccccc5)c4)C(=O)[C@@H]3CC[C@H]12`, for which the “activity, negative = inhibition” value was -5.61% [at 11.4 µM].
Regarding `Cc1nc(SCC(=O)c2ccc(F)cc2)c([N+](=O)[O-])[nH]1`, the AC50 was 6.31 µM (active).
As to `O=C(OC(C(=O)O)C(OC(=O)c1ccccc1)C(=O)NCc1ccccc1)c1ccccc1` (configuration not stated), the “activity, negative = inhibition” value is 5%.
Turning to `CC(C)CO/N=C1/C[C@@H](O)[C@@H](O)[C@@H]2[C@@H]3C(=O)N([C@@H](C)c4ccccc4)C(=O)[C@H]3CC[C@H]12`, the “activity, negative = inhibition” value was 4.53% [at 11.4 µM].
Consider `FC(F)(F)c1nc2ccccc2nc1N/N=C\c1ccccc1`, for which the AC50 was 0.562 µM (active).
Turning to `CNc1nc(-c2cccc(C#N)c2)nc2ccccc12`, the AC50 was 0.0794 µM (active).
For the molecule `CCc1cc2c(nc1CC)CCN(CC/C(C)=N/O[C@@H]1O[C@H](COC(C)=O)[C@H](OC(C)=O)[C@H](OC(C)=O)[C@H]1OC(C)=O)C2`, the activity, negative = inhibition is 0.132% [at 11.4 µM].
As for `COc1cccc(-c2nc(NCc3ccccc3OC)c3ccccc3n2)c1`, the AC50 is 0.631 µM (active).
As to `N[C@@H](Cc1ncccn1)C(=O)O`, the “activity, negative = inhibition” value was -7.74% [at 11.4 µM].
With `CCN(CC)CCN1C(=O)C(=O)/C(=C(/O)c2ccc(OC)cc2)C1c1cccs1` (configuration not stated), the “activity, negative = inhibition” value is -15%.
Take `Nc1ccc(O)c(C(=O)O)c1`: the activity, negative = inhibition was -7.04% [at 25.6 µM].
On the same count and under the same terms, the same measure for `C[N+]1(CCC[N+]2(C)C[C@H]3[C@H](C2)[C@H]2C=C[C@@H]3CC2)CCOCC1` (some centres not stated): -11% [at 11.4 µM]; for `CC(=O)c1cnc2c(C(=O)O)cnn2c1C`: 2.54%.
For `O=C(N/N=C1\CCCc2ccccc21)c1ccc([N+](=O)[O-])cc1Cl`, the AC50 is 15.8 µM (active).
For `O=C(c1ccco1)N1CCC2(CCN(Cc3nccs3)CC2)CC1`, the “activity, negative = inhibition” value is -5.61%.
As to `O=[N+]([O-])c1ccccc1N/N=C/c1c[nH]c2ccccc12`, the AC50 was 5.62 µM (active).
In the case of `COc1cccc(-c2nc(NCc3cccs3)c3ccccc3n2)c1`, the concentration at half-maximal activity (AC50) is 0.316 µM (active).
As to `CCOc1ccc2nc(NC(=O)c3ccc(S(=O)(=O)N4CCOCC4)cc3)sc2c1`, the AC50 result is “inactive”.
Regarding `C/C(=N/O)[C@@H]1C[C@H](CC(=O)O)C1(C)C`, the activity, negative = inhibition is -2.9% [at 11.4 µM].
Still for that read-out and setting: the same measure for `Nc1nc2c(ncn2[C@@H]2C=C[C@@H](CO)C2)c(=O)[nH]1`: -4.34% [at 11.4 µM].
Same read-out and setting: the same measure for `CCC1NC(=S)N(C2CCCCC2)C1=O` (configuration not stated): -4.86%.
On to `COc1ccc(-n2c(=O)c(-c3cn(C)c4ccccc34)nc3cncnc32)cc1`, for which the AC50 is 0.316 µM (active).
For the molecule `Cc1ccc(OC(=O)c2ccc(N3CCOCC3)c([N+](=O)[O-])c2)cc1`, the “activity, negative = inhibition” value was -58.9%.
Take `COc1cccc(-c2nc(NCCNC(C)=O)c3ccccc3n2)c1`: the AC50 was 2.51 µM (active).
Regarding `CN(C)Cc1ccccc1-c1cc(NC2CC2)ncn1`, the half-maximal activity concentration (AC50) was 12.6 µM (active).
With `CC(C)c1ccc2c(c1)C(c1ccc(N3CCOCC3)cc1)=NNC(c1cccs1)=N2`, the AC50 was 3.16 µM (active).
Consider `COC(=O)CNC(=O)CCCCC(=O)NCC(=O)OC`, for which the “activity, negative = inhibition” value was 5.92%.
Turning to `CC(C)CC(=O)Nc1sc2c(c1C#N)CC(C)(C)NC2(C)C`, the “activity, negative = inhibition” value was -26.2%.
With `COc1ccccc1CNc1nc(-c2cccnc2)nc2ccccc12`, the AC50 is 1 µM (active).
As for `Cc1ccc(-c2cc(C(=O)NN=C3CCCC3)c3ccccc3n2)cc1`, the half-maximal activity concentration (AC50) is 15.8 µM (active).
Still for that read-out and setting: the same measure for `Cc1cccc(NC(=S)NC(=O)CCc2ccccc2)c1`: 6.31 µM (active); for `Cc1ccccc1NC(=S)NC(=O)c1cc(-c2ccccc2)nc2ccccc12`: 14.1 µM (active).
For the molecule `COc1ccccc1NC(=O)Nc1nc(-c2cccnc2)nc2ccccc12`, the AC50 was 2.51 µM (active).
For `COc1cccc(-c2nc(NCc3ccccc3)c3ccccc3n2)c1`, the half-maximal activity concentration (AC50) was 3.16 µM (active).
For the molecule `Cc1nc(NCc2ccco2)c2c3c(sc2n1)CCC3`, the AC50 was 2.51 µM (active).
The same measure, in the same setting: the same measure for `c1ncc(-c2ccoc2)c(NC2CC2)n1`: 15.8 µM (active).
With `CN1CCN(C(=O)c2ccc3c(=O)n4c(nc3c2)CCCCC4)CC1`, the “activity, negative = inhibition” value was -16.5%.
As for `NCCSC[C@H](N)C(=O)O`, the “activity, negative = inhibition” value was -0.987% [at 11.4 µM].
Consider `Cc1nc2ncnn2c(C)c1CCC(=O)N1CCN(C(=O)c2ccco2)CC1`, for which the “activity, negative = inhibition” value was 2.36%.
For the molecule `CCCNC(=O)c1c(C)cc(=O)oc1C`, the half-maximal activity concentration (AC50) is 11.2 µM (active).
Still for that read-out and setting: the same measure for `CN1CCN(c2ncc3nc(-c4cccs4)c(=O)n(Cc4cccs4)c3n2)CC1`: 15.8 µM (active).
As for `COC(=O)C1C(=O)C2=C(CC1C)NC(=O)CC2c1cccc(C)c1` (configuration not stated), the “activity, negative = inhibition” value is -28.9%.
Still for that read-out and setting: the same measure for `Cc1ccc(C(c2nnnn2C2CCCC2)N2CCN3CCCC3C2)cc1` (configuration not stated): 1.2%; for `CCn1c(SCC(=O)OC)nnc1C1CCCCC1`: -14.9%; for `CCCC(=O)NNC(=O)Nc1ccccc1`: -5.14%.
For the molecule `CN(C)Cc1ccccc1-c1cc(Nc2ccccc2)ncn1`, the AC50 is 15.8 µM (active).
Consider `C[C@H](O/N=C1/[C@H]2O[C@@H]2[C@@H](O)[C@H]2[C@H]1CCn1c(=O)n(-c3ccccc3)c(=O)n12)c1cn([C@H](CO)Cc2ccccc2)nn1`, for which the activity, negative = inhibition is -6.4% [at 11.4 µM] and 3.91% [at 11.4 µM].
Same read-out and setting: the same measure for `CN1c2ccccc2C(C)(C)C12C=Nc1c(cc(N3CCOCC3)c3ccccc13)O2` (configuration not stated): -29.8%; for `O=C(NCCCN1CCCCCC1)C1CC(=O)N(CCc2ccccc2)C1` (configuration not stated): -4.71%.
Turning to `O=C(Nn1cnc2ccccc2c1=O)c1ccc(F)cc1Cl`, the “activity, negative = inhibition” value is -11.4%.
Turning to `Cc1ccc(C(=O)N/N=C/c2sc(=O)n(Cc3cccc(C(=O)O)c3)c2Cl)cc1`, the “activity, negative = inhibition” value is 19%.
In the case of `O=C(O)CCC(O)=C1S(=O)(=O)OCCOS1(=O)=O`, the activity, negative = inhibition is -21.5% [at 11.4 µM].
Consider `Cn1c(N/N=C/c2c[nH]c3ccccc23)nc2ccccc21`, for which the concentration at half-maximal activity (AC50) is 1 µM (active).
As to `COCCNc1nc(-c2cccc(OC)c2)nc2ccccc12`, the half-maximal activity concentration (AC50) was 0.2 µM (active).
On to `CN(C)c1ccc(-c2cc(NCc3ccccc3)ncn2)cc1`, for which the AC50 is 1 µM (active).
Consider `CCn1c2ccccc2c2cc(N=C3SC(CC(=O)Nc4ccccc4OC)C(=O)N3C)ccc21` (configuration not stated), for which the “activity, negative = inhibition” value was -20.4%.
For `O=C(CCN1C(=O)c2ccccc2C1=O)NC(=S)Nc1cccc(Cl)c1`, the concentration at half-maximal activity (AC50) is 3.16 µM (active).
`N#Cc1cccc(-c2nc(Nc3ccccc3)c3ccccc3n2)c1`: the half-maximal activity concentration (AC50) is 1.26 µM (active).
The same measure, in the same setting: the same measure for `N#Cc1cccc(-c2nc(Nc3ccncc3)c3ccccc3n2)c1`: 0.631 µM (active).
For the molecule `NCCSc1nc2ccccc2s1`, the AC50 is 0.316 µM (active).
Same read-out and setting: the same measure for `Oc1ccccc1C(Sc1nc2ccccc2s1)Sc1nc2ccccc2s1`: 1.26 µM (active).
For the molecule `COc1ccc(Nc2nc(N3CCCCC3)c3ccccc3n2)cc1`, the half-maximal activity concentration (AC50) is 1.78 µM (active).
With `S=C(Nc1ccccc1)Nc1ccccc1C#Cc1ccccc1`, the AC50 was 0.501 µM (active).
In the case of `CCCN(CCC)C(=S)NC(=O)c1ccc(Cl)cc1Cl`, the AC50 was 0.447 µM (active).
`COc1cccc(-c2nc(NCc3cccnc3)c3ccccc3n2)c1`: the AC50 was 0.158 µM (active).
Take `Cc1ccc(C)n1NC(=O)c1ccccc1`: the “activity, negative = inhibition” value was -14.9%.
For `c1ccc(NCCSc2nc3ccccc3s2)cc1`, the AC50 was 0.501 µM (active).
Still for that read-out and setting: the same measure for `c1ccc2sc(SCCSc3nc4ccccc4s3)nc2c1`: 0.794 µM (active).
For the molecule `Fc1ccc(NC(=S)NCCc2ccccc2)c(F)c1F`, the AC50 is 5.62 µM (active).
Take `Cc1cccc(NC(=S)NC(=O)c2cc(-c3ccccc3)nc3ccccc23)c1`: the concentration at half-maximal activity (AC50) was 8.91 µM (active).
In the case of `COCCCNC(=O)/C=C/c1cccc(Cl)c1`, the AC50 was 6.31 µM (active).
Same read-out and setting: the same measure for `CN1CCN(c2ncc3ncc(=O)n(C[C@H]4CCCO4)c3n2)CC1`: 10 µM (active).
Turning to `Cc1c(C(=O)O)nc(/C=C\C(=O)O)[nH]c1=O`, the activity, negative = inhibition is -6.61% [at 11.4 µM].
Consider `Cc1ccc(-c2nn(-c3ccccc3)cc2CSC(=N)N)cc1`, for which the AC50 was 12.6 µM (active).
Take `O=C(/C=C\c1ccc(O)c(O)c1)OCCc1ccccc1`: the AC50 is 1 µM (active).
As to `CCCNC(=O)OC[C@@H]1O[C@H](CCO/N=C\c2ccc(C(=O)N3[C@H](c4ccc(C)cc4)[C@@H](C)CC[C@H]3C(=O)OC)cc2)C=C[C@@H]1Oc1ccc(OC)cc1`, the activity, negative = inhibition was -5.52% [at 11.4 µM].
Turning to `CO[C@@H]1COC(=O)[C@H]2CCCN2C(=O)C/C=C\[C@@H](C)[C@H](OC)COC(=O)[C@H]2CCCN2C(=O)C/C=C\[C@H]1C`, the activity, negative = inhibition is -18.1% [at 11.4 µM].
With `CC(=O)OC[C@@H]1O[C@@H](O/N=C2/C[C@@H](O)[C@@H](O)[C@@H]3[C@@H]4C(=O)N(C5CCCCC5)C(=O)[C@H]4CC[C@@H]23)[C@H](OC(C)=O)[C@H](OC(C)=O)[C@@H]1OC(C)=O`, the “activity, negative = inhibition” value is 0.189% [at 11.4 µM].
`COc1ccc(C(=O)N2CCC[C@@]3(CCN(Cc4ccc(C#N)cc4)C3)C2)cc1`: the “activity, negative = inhibition” value was -20.7%.
Same read-out and setting: the same measure for `COc1cc(C2C(C#N)=C(N)N(c3sc4c(c3C#N)CCCC4)C3=C2C(=O)CC(C)(C)C3)cc(OC)c1OC` (configuration not stated): -11%.
As to `CC(C)NC(=O)N1CCCC2(CCN(C(=O)c3ccncc3)CC2)C1`, the “activity, negative = inhibition” value was -0.498%.
For the molecule `COc1ccc(Oc2ncc3nc(C)c(=O)n(Cc4cccs4)c3n2)cc1`, the half-maximal activity concentration (AC50) is 10 µM (active).
Regarding `CN(Cc1ccco1)c1ccnc(-c2ccoc2)n1`, the AC50 was 12.6 µM (active).
Consider `CN1CCN(c2ncnc3ccc(-c4cccc(C#N)c4)cc23)CC1`, for which the AC50 is 1.26 µM (active).

The values are drawn from PubChem BioAssay AID1851 (National Center for Advancing Translational Sciences (NCATS), 2009).
